D3 ag = qHTS of D3 Dopamine Receptor Agonist: qHTS; D3R DiscoveRx beta-arrestin cells, luminescence, 90 min; actives 0.58% (n = 410,000); max activation, %; D(3) dopamine receptor (Homo sapiens), P35462; AID 652048, 2013; in the data active = max activation above about 30%; also: 0% is about no effect
Target sequence (P35462 whole entry, looked up): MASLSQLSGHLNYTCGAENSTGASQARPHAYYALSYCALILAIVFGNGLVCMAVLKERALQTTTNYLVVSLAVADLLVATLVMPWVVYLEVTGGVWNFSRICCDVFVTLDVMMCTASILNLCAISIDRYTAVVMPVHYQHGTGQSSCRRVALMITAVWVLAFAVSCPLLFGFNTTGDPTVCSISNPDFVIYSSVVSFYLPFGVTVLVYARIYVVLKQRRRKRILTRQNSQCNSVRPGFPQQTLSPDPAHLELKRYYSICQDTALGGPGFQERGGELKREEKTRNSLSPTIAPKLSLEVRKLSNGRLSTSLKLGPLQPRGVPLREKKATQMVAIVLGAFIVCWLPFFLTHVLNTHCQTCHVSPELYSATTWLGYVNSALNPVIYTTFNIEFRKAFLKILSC
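Agonist-mode cell screen: cells plated at 1500/well and incubated overnight at 37 °C, then exposed to library compounds for 90 min at 37 °C. Detection reagent was added for 30–60 min at room temperature, and luminescence was read.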
TGFb SMAD3 inh = qHTS for Inhibitors of TGF-b. Potency, µM (highest dose often 46.1 µM), inactives show top-dose activity, negative = inhibition, hits mostly inhibitors. HepG2 CAGA-GFP TGF-b/SMAD3 reporter, GFP fluorescence, 18 h; TGF-beta stimulated, 500 pg/mL final. actives 1.2% (n = 410,000); also: potency is read from the fitted curve at half-maximal effect; % is scaled to controls: 0 for no effect and ±100 for the full control effect; nearly all actives have a fitted effect of over 65% in size
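Per well, imaged GFP fluorescence of HEPG2 CAGA-GFP cells gives the signal; cells get compound, then TGF-beta (500 pg/mL final), 18 h at 37 degrees C; %Activity versus -TGF-beta and +DMSO controls.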
DRD3 antagonist = qHTS of D3 Dopamine Receptor Antagonist: qHTS; D3R cells, DiscoveRx beta-arrestin luminescence, antagonist mode; stronger effect = lower value; max response, negative = inhibition, %; D(3) dopamine receptor (Homo sapiens), P35462; actives 2.5% (n = 360,000); in the data active = max response below about -50%; inconclusive = no clear call, values can overlap the other calls; also: % is scaled to controls: 0 for no effect and ±100 for the full control effect
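Cells expressing the human receptor were seeded at 1500 cells/well, incubated overnight at 37 degrees C in 5% CO2, then exposed to library compounds with dopamine controls for 90 minutes at 37 degrees C before luminescent detection.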
HepG2 viability = qHTS for Inhibitors of TGF-b: Cytotox Counterscreen | HepG2 CAGA-GFP viability, ATP luminescence, 18 h | Potency, µM (titrated, usually from 46.1 µM), inactives show at the top dose activity change, negative = cytotoxicity, most hits filed as cytotoxic | actives 0.76% (n = 410,000) | AID 588856, 2011; also: potency is read from the fitted curve at half-maximal effect
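CellTiter-Glo luminescence gave cytotoxicity after 18 hours at 37 degrees C. The cells were HepG2 CAGA-GFP in 1% FBS DMEM, stimulated with 500 pg/mL TGF-beta after compound addition. %Activity was normalised to no-cell wells (complete cell-killing) and DMSO (no toxicity), and curves were fitted and classified.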
S2 tox = Viability Counterscreen for Primary qHTS for Inhibitors of ATXN expression. Potency, µM (doses to about 56.7 µM), actives largely listed as cytotoxic. S2 cells (HEK-293 line with an ATXN2-luciferase reporter) viability, CellTiter-Fluor protease fluorescence, 24 h. actives 0.49% (n = 400,000); also: potency is read from the fitted curve at half-maximal effect; nearly all actives have a fitted effect of over 40% in size
ATXN2 expr inh = Primary qHTS for Inhibitors of ATXN expression | actives 0.72% (n = 360,000) | AID 1745845, 2022 | Potency, µM (top dose mostly 57 µM), for the others: at the highest dose activity change, negative = inhibition, usual class: inhibitors | HEK-293 ATXN2-luciferase reporter, luminescence, 24 h; also: potency is read from the fitted curve at half-maximal effect; % is scaled to controls: 0 for no effect and ±100 for the full control effect; nearly all actives have a fitted effect of over 55% in size
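ATXN2-luciferase reporter cells (luciferase flanked by upstream and downstream ATXN2 gene portions) were treated 24 h at 37 °C with compounds at up to 57 uM. SteadyGlo luminescence gave expression; GF-AFC fluorescence gave viability.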
An asterisk follows results filed as active. Rows were chosen to be rich in hits. Some 4.8% of all compounds tested hit in one or more screens of this group. Unless noted, calls follow the shape of the dose curve; as a rule, active = well fitted curve in the direction sought with a large enough effect; inconclusive = small, poorly fitted or top-dose-only effect, or another doubt; inactive = no such curve, though single readings can be large; an effect the other way counts as inactive or inconclusive.

Results for CS(=O)(=O)c1ccc(C(=O)OCC(=O)NCc2cccs2)cc1[N+](=O)[O-] ?
D3 ag: -11; TGFb SMAD3 inh: 11µM*; DRD3 antagonist: -60*; HepG2 viability: -106%; S2 tox: inconclusive; ATXN2 expr inh: inconclusive

What do the screens show for `CN(CCO)C(=O)c1cn(C2CCN(Cc3c(F)cccc3Cl)CC2)nn1`?
S2 tox: inactive

How did Cc1ccnc2c(Cl)c(Cl)ccc12 do in these assays?
TGFb SMAD3 inh: 0%; HepG2 viability: 4%

What do the screens show for `Cc1ccc(-c2nc(N/N=C/c3ccccc3[N+](=O)[O-])c3ccccc3n2)cc1`?
D3 ag: 45*; TGFb SMAD3 inh: -1%; DRD3 antagonist: 35; HepG2 viability: -3%; S2 tox: inconclusive; ATXN2 expr inh: inconclusive

What do the screens show for `Cc1ccc(Cl)cc1-n1ncc2c(NCCCc3ccccc3)ncnc21`?
D3 ag: 2; TGFb SMAD3 inh: inconclusive; HepG2 viability: -39%; S2 tox: 32µM*; ATXN2 expr inh: inconclusive

Results for CN(C)c1cccc2c1C(=O)c1ccccc1C2=O ?
D3 ag: -4; TGFb SMAD3 inh: -23%; DRD3 antagonist: -21; HepG2 viability: -18%; S2 tox: inconclusive; ATXN2 expr inh: -3%

How did CCOC(=O)c1cnc2cc(-c3ccc(C)cc3)nn2c1-c1ccccc1 do in these assays?
D3 ag: 7; TGFb SMAD3 inh: -18%; DRD3 antagonist: 41; HepG2 viability: -2%; S2 tox: inactive; ATXN2 expr inh: -15%

Results for Cc1ccc(-c2nc3sc(CCNC(=O)c4ccc(Br)o4)c(C)n3n2)cc1 ?
D3 ag: 12; TGFb SMAD3 inh: 18µM*; HepG2 viability: -56%; ATXN2 expr inh: inconclusive

How did CC(C)c1ccc(C(=O)Nc2ccc(-c3nc4ccccc4s3)c(Cl)c2)cc1 do in these assays?
D3 ag: 27; TGFb SMAD3 inh: -13%; HepG2 viability: -22%; S2 tox: inactive; ATXN2 expr inh: 5%

How did NC(Cc1ccc(Cl)cc1)c1csc(NC(=O)NCC2CCCCC2)n1 (stereo not given) do in these assays?
D3 ag: -4; TGFb SMAD3 inh: inconclusive; DRD3 antagonist: 10; HepG2 viability: 13µM*; S2 tox: 35µM*; ATXN2 expr inh: inconclusive

Results for COc1ccc(-c2nc(N)ncc2-c2ccc(OC)c(OC)c2)c(O)c1 ?
D3 ag: 13; TGFb SMAD3 inh: 0%; DRD3 antagonist: 18; HepG2 viability: -22%; S2 tox: inactive; ATXN2 expr inh: -13%

What do the screens show for `Cc1ccc(OCC(=O)Nc2ccc(OCc3cc(=O)n4cccc(C)c4n3)cc2)cc1C`?
D3 ag: 12; TGFb SMAD3 inh: -4%; HepG2 viability: 0%

What do the screens show for `Cc1cc(Cl)ccc1-c1cc2nc(NCCCN(C)C)n(C)c(=O)c2s1`?
D3 ag: -8; TGFb SMAD3 inh: inconclusive; DRD3 antagonist: -19; HepG2 viability: 14µM*; S2 tox: inconclusive; ATXN2 expr inh: 32µM*

Results for c1ccc(C2Nc3cccc4cccc(c34)N2)cc1 ?
D3 ag: 2; TGFb SMAD3 inh: 1%; DRD3 antagonist: 7; HepG2 viability: -9%; S2 tox: inconclusive; ATXN2 expr inh: -9%

What do the screens show for `Clc1cccc(N2CCN(Cc3ccc(Br)o3)CC2)c1`?
D3 ag: -27; TGFb SMAD3 inh: -19%; DRD3 antagonist: -60*; HepG2 viability: -8%; S2 tox: inactive; ATXN2 expr inh: 82%

What do the screens show for `Cc1ccc(NC(=O)c2ncn(CCCN[C@H](C)c3cccc4ccccc34)n2)cc1C`?
D3 ag: -23; TGFb SMAD3 inh: inconclusive; DRD3 antagonist: -2; HepG2 viability: -103%; S2 tox: 22µM*; ATXN2 expr inh: inconclusive

Source: PubChem (National Center for Advancing Translational Sciences (NCATS))
